A selection: hits, their analogues and other compounds. The true share with any hit is near 4.2%.
ClpP mod – qHTS Assay for Activators of ClpP | actives 1.9% (n = 340,000) | ATP-dependent Clp protease proteolytic subunit (Bacillus subtilis (strain 168)), P80244 | Potency, µM (highest dose often 57.5 µM) | purified B. subtilis ClpP, FRET peptide cleavage, 20 min; active = well fitted falling curve with a large enough effect; inconclusive = small, poorly fitted or top-dose-only effect; inactive = no such curve, though single readings can be large or run the other way; note: the source files actives as falling curves though it sought activators and does not explain the sign; nearly all actives have a fitted effect of over 65% in size
Target sequence (P80244 whole entry, looked up): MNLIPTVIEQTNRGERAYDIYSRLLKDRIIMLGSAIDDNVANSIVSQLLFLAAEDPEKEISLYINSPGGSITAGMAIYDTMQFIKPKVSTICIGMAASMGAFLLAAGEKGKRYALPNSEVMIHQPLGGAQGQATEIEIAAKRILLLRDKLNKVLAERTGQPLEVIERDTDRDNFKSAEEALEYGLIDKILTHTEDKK
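ClpP 10 microg/mL final, pH 8 Tris/KCl buffer with BSA, glycerol, Tween-20; compound pinned in; FRET-FV substrate; RT 20 min; Ex320/Em430; ΔFRET vs ADEP 5.8 microM, DMSO, no enzyme.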
Sfp PPTase inh – Sfp phosphopantetheinyl transferase inhibition; actives 3.5% (n = 310,000); Q9F4F7; Potency, µM, usual class: inhibitors; Biochemical Sfp PPTase activity, qHTS;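 note: the enzyme is Sfp with the accession as filed and its product quenches rhodamine fluorescence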
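With Hepes-Na pH 7.6 buffer containing 10 mM MgCl2, Sfp (15 nM) modified BHQ-2-YbbR (12.5 uM) using rhodamine-CoA (5 uM). Two reads 30 minutes apart at 525/598 nm yielded each well's rate.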
TCR activator – activators of T cell receptors. primary human leukocytes, anti-CD3, IL-2 HTRF, 48 h. Potency, µM (doses to about 9.22 µM), usual class: activators. 330,000 tested, under 10 active
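1) Mix primary human leukocytes, a-CD3 beads and compound. 2) Incubate 48 hr. 3) Add HTRF IL-2 reagents (a-IL-2-K, a-IL-2-d2).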
uPA generation – inhibitors of cell surface uPA generation | actives 0.31% (n = 330,000) | cell surface uPA generation assay, qHTS | Potency, µM (titrated, usually from 38.3 µM), actives largely listed as inhibitors | AID 540303; active = well fitted inhibition curve with a large enough effect; inconclusive = small, poorly fitted or top-dose-only effect; inactive = no such curve, though single readings can be large or run the other way; tested in mouse RAW 264.7 cells; note: nearly all actives have a fitted effect of over 55% in size
Of the large screens only hits and unclear results are named; the others gave an inactive call; ! = not confirmed by another sample. Unless noted, calls come from the whole dose curve; as a rule, active = well fitted curve in the direction sought with a large enough effect; inconclusive = small, poorly fitted or top-dose-only effect, or another doubt; inactive = no such curve, though single readings can be large; an effect the other way counts as inactive or inconclusive.

Cc1ccc(S(=O)(=O)Nc2c(C)n(C)n(-c3ccccc3)c2=O)cc1C(=O)OC(C)C(=O)c1ccccc1 (configuration not stated)	uPA generation 5.01µM (no result: Sfp PPTase inh)
CCOC(=O)N1CCN(S(=O)(=O)c2ccc(NC(C)=O)cc2)CC1	none
COc1ccc(-c2ccc(CCC(=O)O)o2)cc1	Sfp PPTase inh 14µM (no result: ClpP mod)
N#Cc1cnn2cc(-c3ncc(C(F)(F)F)cc3Cl)cnc12	ClpP mod 28µM (no result: uPA generation)
Cc1cc(C)n2nc(-c3ccc(Br)cc3)cc2n1	none
Cn1c(N)c(C#N)c2c(c1=S)CSC(C)(C)C2	Sfp PPTase inh 79.4µM
Cc1cccc(C)c1NC(=O)C(c1ccc(C#N)cc1)n1c(=O)c(-c2ccco2)nc2ccccc21 (configuration not stated)	none (no result: Sfp PPTase inh, TCR activator, uPA generation)
CCCCCC(=O)Nc1ccc2oc(-c3cccnc3)nc2c1	ClpP mod 16µM
Nc1sc2c(c1C(=O)NC1CCS(=O)(=O)C1)CCCC2 (configuration not stated)	Sfp PPTase inh 20µM
CCOC(=O)N1CCN(C(=O)c2cn(CCOC)c(=O)c3c2c2ccccc2n3C)CC1	ClpP mod 14µM (no result: TCR activator)
C(=C\c1ccco1)/c1nc2ccccc2[nH]1	ClpP mod inconclusive, Sfp PPTase inh 40µM, uPA generation 7.1µM
CCc1ccc(C2=CC(c3cc(Br)ccc3F)n3ncnc3N2)cc1 (configuration not stated)	ClpP mod 32µM, Sfp PPTase inh inconclusive (no result: uPA generation)
CCOc1cc2[nH]c(=O)n(CCCCCC(=O)NC3CCCC3)c(=O)c2cc1OCC	none
CN(C)c1ccc(CC(=O)N2CCCCC2c2cc(C(=O)Nc3cccc4c3CCCC4)no2)cc1 (configuration not stated)	none (no result: Sfp PPTase inh, TCR activator, uPA generation)
CC(Oc1ccc(F)cc1)C(=O)NCC1(N(C)C)CCCCC1 (configuration not stated)	none (no result: Sfp PPTase inh, TCR activator, uPA generation)
CCc1ccc(C(C)NC(=O)c2cc(C)oc2C)cc1 (configuration not stated)	Sfp PPTase inh 16µM
N#Cc1cc2c([nH]c1=S)CCCC2	Sfp PPTase inh 11µM
COc1cc2[nH]c(=O)n(CCCCCC(=O)NCCCN3CCCC3=O)c(=O)c2cc1OC	ClpP mod 28µM (no result: uPA generation)
CSc1ccc(/C=C/c2nc3ccccc3n2S(=O)(=O)c2ccc(Br)cc2)cc1	none (no result: Sfp PPTase inh, TCR activator, uPA generation)
COC/C=C/C1=CC2=CC(=O)C(C)(OC(=O)c3cnc4ccccc4n3)C(=O)C2=CN1Cc1ccc2c(c1)OCO2 (configuration not stated)	none (no result: ClpP mod, TCR activator, uPA generation)
Cc1c(C)c2ccc(OCC(=O)NCCCn3ccnc3)c(C)c2oc1=O	none
O=C(O)c1ccccc1C(=O)Nc1ccc(Br)c2cccnc12	Sfp PPTase inh 40µM
O=C1NC(=S)S/C1=C\C=C\c1ccc([N+](=O)[O-])o1	Sfp PPTase inh 44.7µM (no result: ClpP mod)
COc1ccc(-c2nn3c(-c4cc(-c5ccccc5)n[nH]4)nnc3s2)cc1	none (no result: Sfp PPTase inh, TCR activator, uPA generation)
COC(=O)[C@]12CCCCC=C1N(Cc1ccc(Cl)cc1Cl)C(=O)[C@H](CC(=O)N1CCN(C(=O)C3CC3)CC1)C2	none (no result: Sfp PPTase inh, TCR activator, uPA generation)
FC(F)(F)c1nc(=S)c2ccccc2[nH]1	Sfp PPTase inh 20µM
COc1ccc(C[C@H]2CN3C(=NC[C@@H]3Cc3ccc(O)cc3)N2CCNC(=O)c2ccc(C)c(Br)c2)cc1	none
COc1cc(/C=C/C(=O)NCc2ccccn2)cc(OC)c1OC	ClpP mod 25.1µM
CC(=O)c1cc(CN2CCC(N3CCC(C(=O)NC(C)C)CC3)CC2)cs1	none
N#CC1=C(N)N2C(=C(C#N)C13CCN(Cc1ccccc1)CC3)Nc1ccccc12	ClpP mod 32µM (no result: TCR activator, uPA generation)
Cc1cccc(NC(=O)COC(=O)c2n[nH]c3ccccc23)c1C	none (no result: Sfp PPTase inh)
CN(CC(=O)Nc1ccc(F)cc1)C(=O)CCc1nc2sc3c(c2c(=O)[nH]1)CCCC3	none (no result: Sfp PPTase inh)
Cc1ccc(C(=O)NCC(=O)OCC(=O)c2cccc3ccccc23)cc1	none (no result: Sfp PPTase inh, TCR activator, uPA generation)
CCCCn1nnc(NC(=O)c2ccc(-c3cccc(Cl)c3)o2)n1	ClpP mod 32µM (no result: TCR activator)
C[C@]12CC[C@@H]3c4ccc(O)cc4CC[C@H]3[C@@H]1CC[C@H]2O	none (no result: ClpP mod, TCR activator, uPA generation)
NC(=S)Nc1nc2ccccc2s1	Sfp PPTase inh 50µM (no result: ClpP mod)
COc1ccc(CNC(=O)c2ccccc2C(=O)O)cc1	none
c1cc2c(cc1C1CCCCC1)c1c3n2CCN[C@H]3CCC1	Sfp PPTase inh 5.6µM (no result: ClpP mod, TCR activator, uPA generation)
CCN(CC)c1cc(Cl)c2nonc2c1N	none (no result: ClpP mod)
COc1ccc(NC(=O)CN2C(=O)C(c3ccc(C(C)(C)C)cc3)=NC2(C)C)cc1Cl	none (no result: Sfp PPTase inh, TCR activator, uPA generation)
CNC(=O)C(Sc1nc(C)nc2c1oc1ccccc12)C(C)=O (configuration not stated)	Sfp PPTase inh 50µM (no result: uPA generation)
CC(=O)N1CCN(C(=S)c2ccc(-c3ccc(Cl)cc3)o2)CC1	Sfp PPTase inh 31.6µM
COc1cc2c(cc1OC)n(CC(=O)c1ccc(C)cc1C)c(=O)n1nc(CCn3nc(C)cc3C)nc21	none (no result: Sfp PPTase inh, TCR activator, uPA generation)
COc1ccc(NC(=O)Nc2cc3oc4ccccc4c3cc2OC)cc1	none
Cc1cccc(NC(=O)COc2ccc3c(c2)CCC3)n1	ClpP mod 28.2µM (no result: Sfp PPTase inh)
CC(C)(C)c1ccc(/C([O-])=C(/C(=S)NCc2ccco2)[n+]2ccccc2)cc1	Sfp PPTase inh 50.1µM (no result: ClpP mod, TCR activator, uPA generation)
O=C(O)CCCN1C(=O)/C(=C\c2ccc(-c3nc4ccccc4s3)o2)SC1=S	Sfp PPTase inh 50.1µM
COCCCNCCOc1ccc(C(C)(C)c2ccccc2)cc1	none
Cn1c(=O)c2c(nc(NCc3ccccc3)n2Cc2ccccc2)n(C)c1=O	none (no result: Sfp PPTase inh, TCR activator, uPA generation)
CC1CC1C(=O)Nc1nc(-c2cccs2)c(-c2cccs2)s1 (configuration not stated)	ClpP mod inconclusive, Sfp PPTase inh 50µM
COc1cc2c(cc1NC(=O)Nc1ccc(C)cc1)oc1ccccc12	ClpP mod 35µM, Sfp PPTase inh inconclusive
Cc1cc(N)n2nc(-c3ccccc3)cc2n1	ClpP mod 28µM, Sfp PPTase inh inconclusive
COc1ccc(N(CC(C)C)S(=O)(=O)c2nnc(NC(=O)c3cccs3)s2)cc1	none (no result: Sfp PPTase inh, TCR activator, uPA generation)
COc1cccc(-n2c(CN3CCN(c4ccccn4)CC3)nc3ccc([N+](=O)[O-])cc3c2=O)c1	Sfp PPTase inh 14µM, uPA generation inconclusive
CCc1nc2sc3ccccc3c(=O)c2c(=O)n1Cc1ccco1	Sfp PPTase inh 39.8µM
CC(Nc1n[nH]c(=S)[nH]c1=O)C(=O)OCc1ccccc1 (configuration not stated)	none (no result: uPA generation)
COc1cc2[nH]c(=O)c(C(=O)NCCCN3CCCCC3)c(O)c2cc1OC	ClpP mod 3.5µM
O=C(Nc1ccc(Cl)cn1)c1ccccc1[N+](=O)[O-]	none (no result: ClpP mod)
COc1cccc(CNC(=O)CSc2nc(=O)n(Cc3ccncc3)c3c2CCC3)c1	ClpP mod 13µM (no result: Sfp PPTase inh)
Cc1ccc(CN(C)C(=O)C2CCC(=O)N(CCc3ccccc3)C2)o1 (configuration not stated)	Sfp PPTase inh 35µM
Cc1oc(-c2ccc(Cl)cc2)cc1C(=O)O	none (no result: ClpP mod)
O=C(NCC(c1ccc(Cl)cc1)N1CCCCC1)c1ccccc1 (configuration not stated)	none (no result: Sfp PPTase inh, TCR activator, uPA generation)
CC(C)(C)C(=O)NC(=S)Nc1sc2c(c1C(N)=O)CCC2	Sfp PPTase inh 44.7µM (no result: ClpP mod)
O=C(c1ccc(-n2cncn2)c([N+](=O)[O-])c1)N1CCN(S(=O)(=O)c2ccccc2F)CC1	ClpP mod 14.1µM (no result: Sfp PPTase inh)
CN(C)CCC(C(=O)c1ccccc1)c1ccccn1 (configuration not stated)	none (no result: Sfp PPTase inh)
CSc1ccc(C(=S)N2CCN(Cc3ccccc3)CC2)cc1	Sfp PPTase inh 14µM
CN(C)/C=C1\N=C(c2ccccc2)OC1=O	none (no result: ClpP mod)
COC(=O)[C@@]1(Cc2ccc(F)cc2)[C@@H]2C(=CC(=O)[C@H]2CC(=O)C(=O)N(C)C)CN1C(=O)c1ccccc1	none (no result: ClpP mod, TCR activator, uPA generation)
CS(=O)(=O)c1sc(C#N)c2c1C(=O)CC(c1ccccc1)C2 (configuration not stated)	Sfp PPTase inh inconclusive, uPA generation 8.91µM

High-throughput results (PubChem BioAssay)
